Bim-Bcl-XL: inhibitors of Bim-Bcl-XL binding, primary screen, biochemical, multiplexed, bead flow cytometry, human Bcl-XL; AID 1007, 2008; Bcl-2-like protein 1 (Homo sapiens), Q07817; Bim peptide-Bcl-XL binding, fluorescence; inhibition, % at 10 µM; 190,000 compounds, 0.04% hits
Target sequence (Q07817 whole entry, looked up): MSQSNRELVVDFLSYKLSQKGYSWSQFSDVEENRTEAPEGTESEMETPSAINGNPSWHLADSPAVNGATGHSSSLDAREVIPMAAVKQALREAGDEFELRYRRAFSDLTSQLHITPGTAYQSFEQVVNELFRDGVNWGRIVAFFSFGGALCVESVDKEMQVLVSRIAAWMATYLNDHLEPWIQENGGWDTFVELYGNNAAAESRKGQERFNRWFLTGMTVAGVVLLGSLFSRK
Bim-Bfl-1: inhibitors of Bim binding to Bfl-1, primary screen, biochemical, multiplexed, bead-based flow cytometry | Bim-Bfl-1 binding inhibition | inhibition, % at 10 µM | 190,000 compounds, 0.12% hits | Bcl-2-related protein A1 (Homo sapiens), Q16548;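 also: 0% = wells without compound plus tracer and 100% = blocker peptide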
Target sequence (Q16548 whole entry, looked up): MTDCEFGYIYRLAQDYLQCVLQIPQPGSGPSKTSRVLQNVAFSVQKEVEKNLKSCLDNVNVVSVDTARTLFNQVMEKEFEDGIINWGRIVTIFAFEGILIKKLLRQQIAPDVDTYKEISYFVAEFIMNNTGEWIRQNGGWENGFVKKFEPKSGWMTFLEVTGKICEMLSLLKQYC
Bim-Bcl-2: inhibitors of Bim-Bcl-2 binding, primary screen, biochemical, multiplexed, human Bcl-2 family. Bead-based flow cytometry, Bim peptide-Bcl-2 binding. AID 950, 2007. 190,000 compounds, 0.06% hits. inhibition, % at 10 µM. Apoptosis regulator Bcl-2 (Homo sapiens), P10415; in the data active = inhibition above about 40%;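 also: 0% = no compound wells with probe peptide and 100% = reference peptide inhibitor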
Bim-Bcl-B: inhibitors of Bim-Bcl-B binding, primary screen, biochemical, multiplexed, human Bcl-2 family; 190,000 compounds, 0.073% hits; inhibition, % at 10 µM; AID 951, 2007; bead-based flow cytometry, Bim peptide-Bcl-B binding;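 also: 0% = tracer peptide without compound and 100% = reference inhibitor peptide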
Bim-Bcl-W: inhibitors of Bim binding to Bcl-W, primary screen, biochemical, multiplexed, bead-based flow cytometry. Bcl-2-like protein 2 (Homo sapiens), Q92843. Bim peptide-Bcl-W binding. inhibition, % at 10 µM. 190,000 compounds, 0.02% hits. AID 952, 2007;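 also: 0% = bound tracer without compound and 100% = peptide blocker; higher means less fluorescent Bim peptide bound to Bcl-W beads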
Bim-BclXL dose: Bim-Bcl-XL interaction inhibitors, hit retest, confirmation, biochemical, dose response, multiplexed, HTS hits; shares compounds with Bim-Bfl-1; bead-based flow cytometry, Bim-Bcl-XL binding; AID 2084, 2009; inhibition of binding at 100 µM; 40 tested, under 10 active; call rule not given here
Starred values were filed as active, the others as inactive. This is a sample that favours compounds with a hit; in the whole collection about 0.18% have one here. Rule as the data show it, unless noted: active = inhibition above about 40%.

SMILES	Bim-Bcl-XL	Bim-Bfl-1	Bim-Bcl-2	Bim-Bcl-B	Bim-Bcl-W	others
COc1ccc([N+](=O)[O-])cc1N(CC(=O)Nc1ccccc1C(=O)NC(C)C)S(C)(=O)=O	0.0	-4.0	-2.0	-2.0	-3.0
S=C(NCCN1CCOCC1)Nc1ccccc1Cl	-7.0	1.0	-3.0	-5.0	-6.0
CC(=O)Nc1ccc(-n2cc(-c3ccccc3)[nH]c2=S)cc1	-5.0	27.0	-1.0	-37.0	-1.0	Bim-BclXL dose=-10.4
Nc1c(C(=O)NCC2CCCO2)sc2nc3c(c(-c4ccco4)c12)CC/C3=C\c1ccco1 (configuration not stated)	37.0	38.0	65.0*	52.0*	33.0
Cc1ccc(S(=O)(=O)N2CCCCC2)cc1NC(=O)COC(=O)Cc1ccc(Cl)cc1	-1.0	0.0	-1.0	-9.0	0.0
CCOc1cc(NC(=S)NC)c(OCC)cc1NC(=O)c1ccc(OC)cc1	27.0	45.0*	53.0*	41.0*	49.0*
Cc1ccc(C(=O)N(CCCN(C)C)c2nc3ccc(Cl)cc3s2)cc1C	8.0	57.0*	82.0*	79.0*	4.0
CN(C)CCCN(C(=O)c1ccco1)c1nc2ccc(Cl)cc2s1	1.0	-5.0	-1.0	-3.0	0.0
O=C(NCCO)Nc1ccc2nc(-c3ccco3)c(-c3ccco3)nc2c1	13.0	43.0*	29.0	8.0	19.0
CC(C)CCNC(=O)CCn1c(=S)oc2ccccc21	-6.0	-7.0	-5.0	-3.0	-1.0
COc1cc(CNc2ccc(N3CCCC3)cc2)ccc1OCc1ccccc1	3.0	47.0*	24.0	0.0	32.0
O=[N+]([O-])c1ccc(-c2cnc(SCc3ccccc3Cl)[nH]2)cc1	14.0	59.0*	80.0*	81.0*	12.0
Clc1ccc2c(N/N=C/c3ccccc3Br)ccnc2c1	-4.0	43.0*	28.0	33.0	16.0
Cc1ccc(Cl)c(OCCCCN(C)Cc2ccccc2)c1	0.0	4.0	3.0	1.0	2.0
CN(CCCOc1ccccc1Br)Cc1ccccc1	102.0*	99.0*	91.0*	108.0*	98.0*
COc1ccc(/C=N/n2cc(-c3ccccc3)nc2N)cc1	19.0	65.0*	84.0*	84.0*	12.0
O=C(NCCCO)c1ccc2nc(-c3ccco3)c(-c3ccco3)nc2c1	12.0	52.0*	22.0	3.0	29.0
O=C(/C=C\c1ccccc1OC(=O)c1ccccc1F)c1cc2ccccc2o1	-6.0	-4.0	-4.0	-11.0	-4.0
CCN1/C(=C/c2ccc3cc(C)ccc3[n+]2CC)Sc2cc(C)c(C)cc21	19.0	39.0	40.0*	-26.0	14.0
COc1cc(CNc2ccc(N3CCCC3)cc2)ccc1OCc1ccccc1F	1.0	27.0	10.0	-11.0	20.0
CCOc1ccc(/C=C/C(=O)c2cc(Br)ccc(=O)c2O)cc1	21.0	42.0*	28.0	-13.0	21.0
Cc1ccc(S(=O)(=O)N2CCCCC2)cc1NC(=O)COC(=O)c1ccccc1F	11.0	48.0*	78.0*	74.0*	8.0
CCC(/C=C1\Sc2ccc(OC)cc2N1CC)=C\c1sc2ccc(OC)cc2[n+]1CCCS(=O)(=O)[O-]	3.0	-1.0	5.0	4.0	1.0
CCN1/C(=C/c2ccc3cc(C)ccc3[n+]2CC)Sc2ccccc21	13.0	14.0	15.0	-22.0	5.0
COC(=O)Cc1cc(=O)[nH]c(Nc2nc3ccccc3o2)n1	4.0	64.0*	-5.0	-2.0	13.0
O=C1c2ccccc2-c2onc3ccc(NCCCn4ccnc4)c1c23	100.0*	79.0*	88.0*	92.0*	94.0*
COc1ccc(C(C(=O)NC2CCCCC2)N(C(=O)CCl)c2cccc(Cl)c2)cc1 (configuration not stated)	-9.0	-13.0	-9.0	-13.0	-3.0
Cc1nc(NCCCn2ccnc2)c2ccccc2n1	0.0	0.0	-3.0	-1.0	1.0
CCC(/C=C1\Sc2ccc(OC)cc2N1CCO)=C\c1sc2ccc(OC)cc2[n+]1CCO	51.0*	62.0*	60.0*	14.0	40.0*
O=C(NCCO)Nc1ccc2nsnc2c1	3.0	-1.0	-1.0	-1.0	0.0

Screening results deposited in PubChem by NMMLSC.
